Measurements: PubChem BioAssay AID1445 (SRMLSC, 2008)
Out of some 220,000 compounds screened, about 910 (0.41%) were called active.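 Rule for the calls: active = primary inhibition above the hit cutoff, then over 50% inhibition at one or more dose response concentrations (cut at about 23% in these data, passing the limit was not always enough); inconclusive = conflicting primary data, or primary hits not chosen for dose response; inactive = low primary inhibition, or under 50% at every dose.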 The sample as a whole holds a higher share of actives than the screen did. Entries with a potency or affinity are not part of this list.

What follows are compounds tested against Aminopeptidase N (Plasmodium falciparum (isolate 3D7)) (UniProt O96935) (assay: malaria alanyl aminopeptidase activity blockers – biochemical, fluorogenic H-Leu-NHMec substrate, 1536-well (AID 1445;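 note: plate controls were DMSO full reaction for no effect and no enzyme background for full effect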)). Details: recombinant M1AAP, H-Leu-NHMec fluorogenic kinetic assay; at 30 µM, hits give high values unless noted.
Chain of Aminopeptidase N (Plasmodium falciparum (isolate 3D7)) (O96935 whole entry, looked up): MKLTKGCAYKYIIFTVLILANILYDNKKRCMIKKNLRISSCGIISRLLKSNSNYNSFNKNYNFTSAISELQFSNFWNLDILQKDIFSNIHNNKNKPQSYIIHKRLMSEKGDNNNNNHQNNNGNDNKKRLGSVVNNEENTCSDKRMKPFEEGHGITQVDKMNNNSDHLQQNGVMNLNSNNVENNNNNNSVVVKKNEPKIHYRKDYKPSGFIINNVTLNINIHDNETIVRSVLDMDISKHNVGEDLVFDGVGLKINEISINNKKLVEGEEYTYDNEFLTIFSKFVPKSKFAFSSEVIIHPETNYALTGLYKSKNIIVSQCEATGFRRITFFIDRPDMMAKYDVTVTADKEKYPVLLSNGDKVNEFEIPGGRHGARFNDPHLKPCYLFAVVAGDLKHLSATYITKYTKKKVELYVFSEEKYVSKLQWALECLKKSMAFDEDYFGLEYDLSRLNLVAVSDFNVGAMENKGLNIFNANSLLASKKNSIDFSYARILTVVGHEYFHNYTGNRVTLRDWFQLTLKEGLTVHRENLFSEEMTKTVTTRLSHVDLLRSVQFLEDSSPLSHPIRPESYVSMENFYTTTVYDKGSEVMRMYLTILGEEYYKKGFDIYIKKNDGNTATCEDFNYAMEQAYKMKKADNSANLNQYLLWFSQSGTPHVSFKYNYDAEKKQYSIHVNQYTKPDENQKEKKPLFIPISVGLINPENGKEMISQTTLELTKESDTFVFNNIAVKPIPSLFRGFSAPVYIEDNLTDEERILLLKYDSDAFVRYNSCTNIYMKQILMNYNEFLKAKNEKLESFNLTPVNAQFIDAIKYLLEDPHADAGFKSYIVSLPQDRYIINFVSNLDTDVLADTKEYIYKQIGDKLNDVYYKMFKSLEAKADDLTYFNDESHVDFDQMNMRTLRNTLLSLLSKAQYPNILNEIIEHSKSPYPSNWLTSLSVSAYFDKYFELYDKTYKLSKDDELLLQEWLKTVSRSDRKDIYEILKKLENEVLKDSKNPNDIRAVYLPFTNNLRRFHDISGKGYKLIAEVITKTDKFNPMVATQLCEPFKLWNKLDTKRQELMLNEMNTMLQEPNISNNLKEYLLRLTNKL

inhibition, inactive:
N=C1S/C(=C\c2ccco2)C(=O)N1c1ccc2c(c1)OCO2 10%
O=C(CN1CCOCC1)NNc1nc(-c2ccccc2)c2cc(Br)ccc2n1 20.7%
COC(=O)c1c(NC(=O)COC(=O)c2ccccc2O)sc2c1CCCCC2 2.42%
CCOc1ccc(/C=C2\SC(=S)NC2=O)cc1OC 17.4%
C=CCOc1ccc(/C=C2\SC(=S)N(N3CCOCC3)C2=O)cc1 -2.77%
Cc1ccc([N+](=O)[O-])cc1NC(=O)Nc1ccc(S(N)(=O)=O)cc1 -7.81%
COc1ccc(-n2cnnc2SCC(=O)Nc2cc(S(=O)(=O)N3CCCCC3)ccc2C)cc1 3.33%
CC(=O)c1ccc(NC(=S)NC(NC(=O)c2ccco2)C(Cl)(Cl)Cl)cc1 (configuration not stated) 11.3%
Cc1ccc(NC(=O)c2cc(C(C)(C)C)nn2Cc2ccccc2)cc1 5.05%
CCCn1c(C)cc(/C=C(\C#N)C(=O)OCC(=O)NC(=O)NCC)c1C 8.1%
OCCC1CN(Cc2c(F)cccc2Cl)CCN1C1CCCC1 (configuration not stated) -1.58%
COc1ccc(C(C)=O)cc1CSc1nncn1C 4.42%
CCc1cc(=O)oc2cc(C)c(CN3CCCCC3)c(O)c12 13.8%
N=C1/C(=C\c2ccc(-c3ccc(C(=O)O)cc3)o2)C(=O)N=C2SC=C(c3ccccc3)N12 8.48%
Cc1cc(C)c2c(-n3cccc3)c(C(=O)NNS(=O)(=O)c3ccc(F)cc3)sc2n1 -2.28%
CCCCCCn1c(N2CCC(C(N)=O)CC2)nc2c1c(=O)[nH]c(=O)n2C -0.78%
Cc1ccc2[nH]c(=O)c(CN3CCCCC3)c(-c3ccccc3)c2c1 -7.69%
CCOc1ccc(N(C(=O)c2ccccc2Cl)C2=NC(C)(C)CS2)cc1 5.11%
C/C(=N\NC(=O)c1ccc(-c2ccccc2)cc1)C1C(=O)c2ccccc2C1=O -1.49%
CCOC(=O)c1cc(-c2ccc(/C=N\n3cnnc3)o2)ccc1Cl 3.07%
Cc1ccc(C(=O)Cn2nnc3ccccc32)cc1C 5.82%
Cc1oc(S(=O)(=O)N(C)C)cc1C(=O)Nc1ccc(F)cc1 0.82%
CCCCC1NC(C(=O)O)CS1 (configuration not stated) -4.57%
CCOc1ccc(-n2c(C)cc(/C=C3/C(=N)N4C(=NC3=O)SN=C4S(C)(=O)=O)c2C)cc1 21.4%
Cc1ccc(-c2csc3ncnc(SCC(=O)O)c23)cc1 -4.79%
CCS(=O)(=O)N1CCC(C(=O)NCc2ccc3c(c2)OCO3)CC1 21.3%
CC1(C)Nc2ccccc2C(=O)N1NS(=O)(=O)c1ccccc1 2.35%
CC(=O)c1sc2nc(C)cc(C)c2c1N 3.82%
O=C(NCc1ccccc1)C1CCN(C(=O)NCc2ccccc2)CC1 17.5%
Cc1nc2sc3c(c2c(=O)n1/N=C/c1cccnc1)CCCC3 2.58%
O=C(CCC1CCCN(C(=O)c2ccncc2)C1)NCc1ccc(F)c(F)c1 (configuration not stated) 1.64%
COc1cc(/C=C/C(=O)O)cc(S(=O)(=O)Nc2ccc(F)cc2)c1OC 5.47%
